Details in all cases: mRNA level, 48 h; actives raise or lower the signal
Read-out in experiment [1]: Interleukin 6 Receptor (IL6R), IL6R (gene 3570)
Nature of the experiment: LTEA_HepaRG_IL6R: Life Technologies and Expression Analysis (LTEA) Assay for Interleukin 6 Receptor (IL6R) using HepaRG (AID 2283510). Summed up:
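HepaRG, 48 h exposure, 8-pt half-log series, top 100 uM, 0.5% DMSO vehicle, duplicates. Read-out: TaqMan qRT-PCR of IL6R transcript, housekeeping-gene normalized. Gain or loss fitted relative to DMSO baseline.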

Read-out in experiment [2]: Potassium channel subfamily K member 1 (KCNK1), KCNK1 (gene 3775)
As to the kind of experiment: LTEA_HepaRG_KCNK1: Life Technologies and Expression Analysis (LTEA) Assay for Potassium channel subfamily K member 1 (KCNK1) using HepaRG (AID 2283511). A digest of the protocol:
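HepaRG, 48 h exposure, 8-pt half-log series top 100 uM, 0.5% DMSO vehicle, duplicates. Readout: KCNK1 transcript by qRT-PCR (Fluidigm array), housekeeping-normalized; bidirectional curve fit relative to DMSO baseline.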

Read-out in experiment [3]: Keratin 19 (KRT19), KRT19 (gene 3880)
Nature of the experiment: LTEA_HepaRG_KRT19: Life Technologies and Expression Analysis (LTEA) Assay for Keratin 19 (KRT19) using HepaRG (AID 2283512). Summed up:
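KRT19 transcript levels, measured by Fluidigm qRT-PCR against three housekeeping genes, are fitted for gain or loss of signal relative to DMSO. Human HepaRG cells receive test chemicals (top 100 uM, half-log steps, 0.5% DMSO) for 48 hours.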

Read-out in experiment [4]: JUN Transcription Factor, JUN (gene 3725)
Nature of the experiment: LTEA_HepaRG_JUN: Life Technologies and Expression Analysis (LTEA) Assay for JUN Transcription Factor using HepaRG (AID 2283513). Summed up:
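HepaRG, 48 h exposure, 8-pt half-log series top 100 uM, 0.5% DMSO, duplicate. JUN mRNA by qRT-PCR (Fluidigm), housekeeping-normalized (ACTB/GAPDH/POLR2A); bidirectional curve fit vs DMSO baseline.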

Read-out in experiment [5]: Lipase C (LIPC), LIPC (gene 3990)
As to the kind of experiment: LTEA_HepaRG_LIPC: Life Technologies and Expression Analysis (LTEA) Assay for Lipase C (LIPC) using HepaRG (AID 2283514). Summed up:
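HepaRG, 48 h exposure, 8-pt half-log series from 100 uM in 0.5% DMSO, duplicates. Readout: LIPC mRNA by Fluidigm qRT-PCR, housekeeping-normalized (ACTB/GAPDH/POLR2A). Gain or loss fitted bidirectionally against DMSO baseline.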

Read-out in experiment [6]: Lipoprotein lipase (LPL), LPL (gene 4023)
As to the kind of experiment: LTEA_HepaRG_LPL: Life Technologies and Expression Analysis (LTEA) Assay for Lipoprotein lipase (LPL) using HepaRG (AID 2283515). A digest of the protocol: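 HepaRG, 48 h exposure, 8-pt half-log dilutions from 100 uM, 0.5% DMSO vehicle, duplicates; qRT-PCR (Fluidigm array) of LPL mRNA vs housekeeping genes; bidirectional curve fit relative to DMSO baseline.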

Read-out in experiment [7]: MicroRNA 122 (MIR122), gene 406906
As to the kind of experiment: LTEA_HepaRG_MIR122: Life Technologies and Expression Analysis (LTEA) Assay for MicroRNA 122 (MIR122) using HepaRG (AID 2283516). Also: the transcript read is the microRNA miR-122. Summed up: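 qRT-PCR read-out (TaqMan, Fluidigm array), normalized to three housekeeping genes; HepaRG cells dosed 48 h at 8 concentrations up to 100 uM in 0.5% DMSO, duplicate; gain or loss fitted against DMSO baseline.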

Read-out in experiment [8]: matrix metalloproteinase-10 (MMP10), MMP10 (gene 4319)
As to the kind of experiment: LTEA_HepaRG_MMP10: Life Technologies and Expression Analysis (LTEA) Assay for matrix metalloproteinase-10 (MMP10) using HepaRG (AID 2283517). A digest of the protocol: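 Transcript levels come from Fluidigm qRT-PCR normalized to three housekeeping genes, with curves fitted bidirectionally against 0.5% DMSO. Human HepaRG cells were dosed for 48 hours at concentrations up to 100 uM.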

Read-out in experiment [9]: MYC, MYC (gene 4609)
Nature of the experiment: LTEA_HepaRG_MYC: Life Technologies and Expression Analysis (LTEA) Assay for MYC using HepaRG (AID 2283518). Summed up:
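HepaRG, ~100,000 cells/well, collagen I; 48 h plating; serum-free induction medium; 48 h dosing, duplicate, 100 uM top, half-log, 0.5% DMSO; total RNA → qRT-PCR MYC; gain/loss fit vs DMSO.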

Read-out in experiment [10]: matrix metalloproteinase-3 (MMP3), MMP3 (gene 4314)
Nature of the experiment: LTEA_HepaRG_MMP3: Life Technologies and Expression Analysis (LTEA) Assay for matrix metalloproteinase-3 (MMP3) using HepaRG (AID 2283519). A digest of the protocol:
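qRT-PCR read-out of MMP3 mRNA (normalised to three housekeeping genes) in HepaRG liver cells after 48 h chemical exposure; 8-point half-log series, top 100 uM, 0.5% DMSO vehicle. Bidirectional curve fitting against DMSO baseline.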

Read-out in experiment [11]: Paternally Expressed 10 (PEG10), PEG10 (gene 23089)
Nature of the experiment: LTEA_HepaRG_PEG10: Life Technologies and Expression Analysis (LTEA) Assay for Paternally Expressed 10 (PEG10) using HepaRG (AID 2283520).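 As to AC50: differentiated HepaRG human liver cells in serum-free induction medium with 0.5% DMSO; PEG10 transcript by qRT-PCR normalised to ACTB GAPDH and POLR2A.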 Summed up: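 qRT-PCR read-out: PEG10 mRNA normalised to three housekeeping genes, fitted bidirectionally against 0.5% DMSO vehicle. HepaRG cells received test chemicals for 48 h in serum-free induction medium, 8 points, top 100 uM, half-log steps.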

Read-out in experiment [12]: Protein phosphatase 2A (PPP2R4), PTPA (gene 5524)
Nature of the experiment: LTEA_HepaRG_PPP2R4: Life Technologies and Expression Analysis (LTEA) Assay for Protein phosphatase 2A (PPP2R4) using HepaRG (AID 2283522). A digest of the protocol:
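HepaRG, 48 h exposure, 8-pt half-log series from 100 uM, 0.5% DMSO vehicle, duplicates. Readout: PPP2R4 mRNA, Fluidigm qRT-PCR, housekeeping-normalized. Bidirectional curve fit vs DMSO baseline.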

Read-out in experiment [13]: Phosphatase and tensin (PTEN), PTEN (gene 5728)
Nature of the experiment: LTEA_HepaRG_PTEN: Life Technologies and Expression Analysis (LTEA) Assay for Phosphatase and tensin (PTEN) using HepaRG (AID 2283523). Summed up: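 HepaRG, 48 h exposure, 8-pt half-log series from 100 uM top, 0.5% DMSO vehicle, duplicates. Readout: Fluidigm qRT-PCR of PTEN transcript; housekeeping normalization (ACTB, GAPDH, POLR2A). Gain or loss fitted relative to DMSO baseline.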

Read-out in experiment [14]: Pyruvate Dehydrogenase Kinase 4 (PDK4), PDK4 (gene 5166)
As to the kind of experiment: LTEA_HepaRG_PDK4: Life Technologies and Expression Analysis (LTEA) Assay for Pyruvate Dehydrogenase Kinase 4 (PDK4) using HepaRG (AID 2283525). A digest of the protocol:
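HepaRG (human liver line), 48 h chemical exposure, 8-pt half-log CRC top 100 uM, 0.5% DMSO vehicle, duplicates. Readout: TaqMan qRT-PCR of PDK4 mRNA, housekeeping-normalized; gain/loss fit relative to DMSO baseline.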

Read-out in experiment [15]: NAD(P)H dehydrogenase [quinone] 1 (NQO1), NQO1 (gene 1728)
As to the kind of experiment: LTEA_HepaRG_NQO1: Life Technologies and Expression Analysis (LTEA) Assay for NAD(P)H dehydrogenase [quinone] 1 (NQO1) using HepaRG (AID 2283526). A digest of the protocol:
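qRT-PCR read-out (Fluidigm TaqMan), normalized to three housekeeping genes, after 48 h chemical exposure of HepaRG cells. Concentrations: eight points, top 100 uM, half-log steps, 0.5% DMSO vehicle. Gain or loss of signal fitted relative to DMSO.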

Read-out in experiment [16]: Nuclear factor erythroid 2-related factor 2 (Homo sapiens) (UniProt Q16236)
As to the kind of experiment: LTEA_HepaRG_NFE2L2: Life Technologies and Expression Analysis (LTEA) Assay for Nuclear factor erythroid 2-related factor 2 (NFE2L2) Transcription Factor using HepaRG (AID 2283527).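 Also: TaqMan qRT-PCR transcript level normalised to ACTB GAPDH and POLR2A housekeeping genes.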 Summed up:
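HepaRG, 48 h dosing, 8-pt half-log series from 100 uM in 0.5% DMSO, duplicates. Read-out: NFE2L2 mRNA by qRT-PCR (ACTB/GAPDH/POLR2A normalization). Bidirectional curve fit vs DMSO baseline.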

Read-out in experiment [17]: succinate dehydrogenase complex iron sulfur subunit B (SDHB), SDHB (gene 6390)
As to the kind of experiment: LTEA_HepaRG_SDHB: Life Technologies and Expression Analysis (LTEA) Assay for succinate dehydrogenase complex iron sulfur subunit B (SDHB) using HepaRG (AID 2283528). A digest of the protocol:
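Readout is SDHB transcript level by qRT-PCR, normalised to three housekeeping genes and fitted bidirectionally against 0.5% DMSO vehicle. Human HepaRG cells were treated for 48 h at up to 100 uM.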

Read-out in experiment [18]: Signal transducer and activator of transcription 3 (Homo sapiens) (UniProt P40763)
As to the kind of experiment: LTEA_HepaRG_STAT3: Life Technologies and Expression Analysis (LTEA) Assay for Signal transducer and activator of transcription (STAT3) using HepaRG (AID 2283529). A digest of the protocol: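 HepaRG, 48 h exposure, 8-pt half-log series (top 100 uM), 0.5% DMSO vehicle, duplicates. Readout: STAT3 transcript by Fluidigm qRT-PCR, housekeeping-normalized; bidirectional fit vs DMSO baseline.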

Read-out in experiment [19]: Nuclear factor NF-kappa-B p105 subunit (Homo sapiens) (UniProt P19838)
As to the kind of experiment: LTEA_HepaRG_NFKB1: Life Technologies and Expression Analysis (LTEA) Assay for Nuclear Factor Kappa B Subunit 1 (NFKB1) using HepaRG (AID 2283521).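 Also: differentiated human HepaRG liver cells in serum-free induction medium; TaqMan qRT-PCR transcript normalised to ACTB GAPDH and POLR2A housekeeping genes.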 A digest of the protocol:
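HepaRG, 48 h exposure; 8-pt half-log series from 100 uM in 0.5% DMSO; duplicates. Readout: NFKB1 mRNA by qRT-PCR (Fluidigm arrays), housekeeping-normalized. Gain/loss fit vs DMSO baseline.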

Read-out in experiment [20]: solute carrier (SLC22A1), SLC22A1 (gene 6580)
Nature of the experiment: LTEA_HepaRG_SLC22A1: Life Technologies and Expression Analysis (LTEA) Assay for solute carrier (SLC22A1) using HepaRG (AID 2283524). A digest of the protocol:
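qRT-PCR readout (TaqMan, Fluidigm arrays) of SLC22A1 transcript, normalized to three housekeeping genes; bidirectional curve fit relative to 0.5% DMSO vehicle. Differentiated human HepaRG cells, 48 h chemical exposure, top concentration 100 uM, half-log steps, eight points.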

By AC50 is commonly meant the concentration at which the activity in the assay is half-maximal.

Active and inactive are the calls of the source. The calls were made as follows: active = hit-call score of the fitted dose curve at least 0.9, where 1 is the maximum; inactive = score below 0.9.

Signal transducer and activator of transcription 3 (Homo sapiens), sequence (P40763 whole entry, looked up): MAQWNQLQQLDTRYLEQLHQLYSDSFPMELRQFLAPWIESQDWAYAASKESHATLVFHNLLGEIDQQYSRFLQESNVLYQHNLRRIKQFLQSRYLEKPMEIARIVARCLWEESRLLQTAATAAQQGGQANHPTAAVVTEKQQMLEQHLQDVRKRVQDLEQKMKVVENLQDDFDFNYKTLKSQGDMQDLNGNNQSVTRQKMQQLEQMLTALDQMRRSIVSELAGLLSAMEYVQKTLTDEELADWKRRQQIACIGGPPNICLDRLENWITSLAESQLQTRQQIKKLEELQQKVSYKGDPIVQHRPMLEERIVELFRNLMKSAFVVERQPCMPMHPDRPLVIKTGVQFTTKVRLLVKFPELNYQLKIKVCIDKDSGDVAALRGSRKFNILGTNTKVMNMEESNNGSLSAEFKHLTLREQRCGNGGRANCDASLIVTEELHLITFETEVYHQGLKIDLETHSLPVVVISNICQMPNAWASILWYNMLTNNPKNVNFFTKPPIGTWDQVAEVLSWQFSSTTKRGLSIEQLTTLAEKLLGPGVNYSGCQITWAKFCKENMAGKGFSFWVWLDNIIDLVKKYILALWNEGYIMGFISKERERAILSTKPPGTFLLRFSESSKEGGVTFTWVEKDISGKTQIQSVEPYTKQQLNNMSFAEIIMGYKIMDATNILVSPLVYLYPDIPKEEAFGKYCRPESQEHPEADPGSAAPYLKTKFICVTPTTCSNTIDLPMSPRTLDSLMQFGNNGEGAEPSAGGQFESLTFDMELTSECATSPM
Nuclear factor erythroid 2-related factor 2 (Homo sapiens), sequence (Q16236 whole entry, looked up): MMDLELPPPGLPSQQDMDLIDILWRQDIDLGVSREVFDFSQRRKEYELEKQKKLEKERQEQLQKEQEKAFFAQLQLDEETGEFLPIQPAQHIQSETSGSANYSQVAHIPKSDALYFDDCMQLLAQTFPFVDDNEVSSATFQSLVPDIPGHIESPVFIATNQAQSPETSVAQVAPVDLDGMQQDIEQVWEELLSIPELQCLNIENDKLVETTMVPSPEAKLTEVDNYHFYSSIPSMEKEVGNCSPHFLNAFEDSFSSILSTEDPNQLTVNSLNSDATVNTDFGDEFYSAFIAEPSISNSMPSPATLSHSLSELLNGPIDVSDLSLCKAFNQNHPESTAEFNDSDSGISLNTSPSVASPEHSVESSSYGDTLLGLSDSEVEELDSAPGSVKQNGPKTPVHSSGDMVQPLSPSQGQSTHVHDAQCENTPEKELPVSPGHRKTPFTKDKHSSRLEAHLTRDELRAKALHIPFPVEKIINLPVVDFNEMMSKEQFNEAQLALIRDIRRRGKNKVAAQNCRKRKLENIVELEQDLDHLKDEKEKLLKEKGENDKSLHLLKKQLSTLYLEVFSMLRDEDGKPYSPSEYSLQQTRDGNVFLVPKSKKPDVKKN
Nuclear factor NF-kappa-B p105 subunit (Homo sapiens), sequence (P19838 whole entry, looked up): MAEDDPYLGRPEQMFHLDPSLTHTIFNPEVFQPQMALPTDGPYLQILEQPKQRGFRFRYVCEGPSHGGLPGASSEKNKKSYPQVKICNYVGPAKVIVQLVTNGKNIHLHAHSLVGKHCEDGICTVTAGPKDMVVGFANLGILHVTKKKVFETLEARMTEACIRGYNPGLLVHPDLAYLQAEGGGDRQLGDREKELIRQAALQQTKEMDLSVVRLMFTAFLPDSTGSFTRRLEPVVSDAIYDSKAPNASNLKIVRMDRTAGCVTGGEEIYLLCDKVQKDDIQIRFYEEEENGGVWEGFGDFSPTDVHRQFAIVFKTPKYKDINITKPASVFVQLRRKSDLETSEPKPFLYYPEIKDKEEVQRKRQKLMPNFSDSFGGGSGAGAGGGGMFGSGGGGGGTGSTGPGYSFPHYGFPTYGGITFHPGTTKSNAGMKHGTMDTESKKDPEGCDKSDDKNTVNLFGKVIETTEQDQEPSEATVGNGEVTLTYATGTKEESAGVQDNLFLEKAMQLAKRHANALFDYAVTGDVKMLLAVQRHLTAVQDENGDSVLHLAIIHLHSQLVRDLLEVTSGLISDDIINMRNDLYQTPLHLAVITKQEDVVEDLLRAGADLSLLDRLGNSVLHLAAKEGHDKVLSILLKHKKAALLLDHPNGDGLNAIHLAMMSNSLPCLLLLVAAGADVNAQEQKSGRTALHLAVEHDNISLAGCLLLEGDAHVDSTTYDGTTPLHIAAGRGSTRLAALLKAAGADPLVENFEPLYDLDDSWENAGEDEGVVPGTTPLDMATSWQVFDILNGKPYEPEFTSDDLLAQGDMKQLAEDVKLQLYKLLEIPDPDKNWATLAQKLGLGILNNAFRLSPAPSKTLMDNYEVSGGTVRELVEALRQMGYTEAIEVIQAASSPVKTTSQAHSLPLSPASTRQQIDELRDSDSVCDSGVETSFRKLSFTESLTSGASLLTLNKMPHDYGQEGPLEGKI

Regarding `Cc1ccc(N=CN(C)C=Nc2ccc(C)cc2C)c(C)c1`, the outcome in [1], in experiment [2], in [3], in experiment [4], in [5] and in experiment [6] was inactive. The compound was classed as inactive in [7], in experiment [8], in experiment [9], in experiment [10], in experiment [11] and in [12]. Also, the result in experiment [13], in experiment [14], in [15], in experiment [16], in experiment [17] and in [18] was inactive.

In the case of `Clc1cccc(C(Cl)(Cl)Cl)n1`, the compound was called inactive in experiment [1], in experiment [2], in [3], in [4], in experiment [5] and in [6]. Further, the call in [7], in experiment [8], in experiment [9], in experiment [10], in experiment [11] and in experiment [12] was inactive. Also, the compound was called inactive in experiment [13], in experiment [14], in experiment [15], in experiment [16], in experiment [17] and in [18].

For `CC(C)Oc1cccc(NC(=O)c2ccccc2C(F)(F)F)c1`, the compound was called inactive in experiment [1], in experiment [2], in experiment [4], in experiment [5], in experiment [6] and in experiment [7]. Further, the compound was classed as inactive in experiment [8], in experiment [10], in experiment [19], in experiment [12], in experiment [13] and in [20]. In addition, the result in [15], in [16], in experiment [17] and in [18] was inactive. In addition, the results for the AC50 in experiment [3], in experiment [11] and in [14] were 34.1 µM (active), 78.5 µM (active) and 50 µM (active), respectively.

For `CN/C(=N\[N+](=O)[O-])NCc1cnc(Cl)s1`, the call in [1], in experiment [4], in experiment [5], in experiment [6], in experiment [7] and in experiment [8] was inactive. Besides, the result in experiment [10], in [11], in experiment [12], in experiment [13], in experiment [15] and in [16] was inactive. Moreover, the call in experiment [17] and in [18] was inactive. The AC50 in [2] was 50 µM (active); in experiment [3] it was 17.8 µM (active); in experiment [14], 36.6 µM (active).

The record behind these values is PubChem BioAssay (EPA / NIEHS).
